This note sets out measurements from PubChem BioAssay (EPA / NIEHS).

Active and inactive are the calls of the source. The calls were made as follows: active = hit-call score of the fitted dose curve at least 0.9, where 1 is the maximum; inactive = score below 0.9.

Holding throughout (conditions): mRNA level, 48 h; actives raise or lower the signal
Read-out in test [1]: Broad substrate specificity ATP-binding cassette transporter ABCG2 (Homo sapiens) (UniProt Q9UNQ0)
Kind of test: LTEA_HepaRG_ABCG2: Life Technologies and Expression Analysis (LTEA) Assay for ABC Transporter (ABCG2) using HepaRG (AID 2283465). The method in brief: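 ABCG2 transcript was quantified by TaqMan qRT-PCR against three housekeeping genes in HepaRG cells. Cells were treated in duplicate for 48 h across an 8-point half-log series up to 100 uM, with 0.5% DMSO vehicle. Gain or loss versus DMSO was fit.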

Read-out in test [2]: ATP-citrate lyase (ACLY), ACLY (gene 47)
Kind of test: LTEA_HepaRG_ACLY: Life Technologies and Expression Analysis (LTEA) Assay for ATP-citrate lyase (ACLY) using HepaRG (AID 2283466). Summed up: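 ACLY mRNA quantified by qRT-PCR on Fluidigm arrays against three housekeeping genes, after 48 h chemical treatment of HepaRG cells (top concentration 100 uM, half-log steps, 0.5% DMSO vehicle). Up- or down-regulation fitted relative to DMSO.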

Read-out in test [3]: Peroxisomal acyl-coenzyme A oxidase 1 (ACOX1) gene, ACOX1 (gene 51)
Kind of test: LTEA_HepaRG_ACOX1: Life Technologies and Expression Analysis (LTEA) Assay for Peroxisomal acyl-coenzyme A oxidase 1 (ACOX1) gene using HepaRG (AID 2283467). The method in brief:
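ACOX1 transcript levels were quantified by TaqMan qRT-PCR against three housekeeping genes after 48 h chemical exposure of differentiated human HepaRG cells. Exposure used eight half-log steps topping at 100 uM, 0.5% DMSO vehicle, in duplicate. Bidirectional curve fits were made relative to DMSO.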

Read-out in test [4]: Alkaline Phosphatase, Placental (ALPP) gene, ALPP (gene 250)
Kind of test: LTEA_HepaRG_ALPP: Life Technologies and Expression Analysis (LTEA) Assay for Alkaline Phosphatase, Placental (ALPP) gene using HepaRG (AID 2283468). The method in brief: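 qRT-PCR readout of ALPP mRNA (Fluidigm TaqMan), normalized to ACTB/GAPDH/POLR2A, after 48 h chemical exposure of HepaRG cells; 8-point half-log series, top 100 uM, 0.5% DMSO vehicle. Bidirectional curve fit versus DMSO baseline.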

Read-out in test [5]: Bcl-2 (BAD) gene, BAD (gene 572)
Kind of test: LTEA_HepaRG_BAD: Life Technologies and Expression Analysis (LTEA) Assay for Bcl-2 (BAD) gene using HepaRG (AID 2283469). The method in brief: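 Read-out: qRT-PCR of BAD mRNA, normalized to three housekeeping genes. Human HepaRG cultures got 48 h chemical exposure in 0.5% DMSO, duplicate eight-point half-log series topping at 100 uM. Gain or loss of signal fitted versus DMSO vehicle.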

Read-out in test [6]: Bcl-2 (BAX) gene, BAX (gene 581)
Kind of test: LTEA_HepaRG_BAX: Life Technologies and Expression Analysis (LTEA) Assay for Bcl-2 (BAX) gene using HepaRG (AID 2283470). Summed up: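 Cells were thawed, plated for 48 h, moved to serum-free induction medium and dosed for 48 h (highest concentration 100 uM, half-log steps, 0.5% DMSO). Total RNA was then analysed for BAX expression by qRT-PCR.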

Read-out in test [7]: adenosine kinase (ADK) gene, ADK (gene 132)
Kind of test: LTEA_HepaRG_ADK: Life Technologies and Expression Analysis (LTEA) Assay for adenosine kinase (ADK) gene using HepaRG (AID 2283471). The method in brief: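 Read-out is ADK transcript level measured by qRT-PCR and normalised to three housekeeping genes. Cells are human HepaRG, dosed for 48 h at up to 100 uM in 0.5% DMSO. Gain or loss of signal is fitted against DMSO controls.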

Read-out in test [8]: Alpha-fetoprotein (AFP) gene, AFP (gene 174)
Kind of test: LTEA_HepaRG_AFP: Life Technologies and Expression Analysis (LTEA) Assay for Alpha-fetoprotein (AFP) gene using HepaRG (AID 2283472). The method in brief:
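Chemicals were tested on differentiated HepaRG cells for 48 hours at eight concentrations up to 100 uM, with 0.5% DMSO as vehicle. AFP expression was then quantified by qRT-PCR and analyzed for gain or loss relative to DMSO.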

Read-out in test [9]: BCL2L11 (gene 10018)
Kind of test: LTEA_HepaRG_BCL2L11: Life Technologies and Expression Analysis (LTEA) Assay for Bcl-2 (BCL2L11) gene using HepaRG (AID 2283473). Summed up:
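HepaRG, 48 h exposure, 8-pt half-log series from 100 uM in 0.5% DMSO, duplicates; qRT-PCR (Fluidigm TaqMan) for BCL2L11, housekeeping-normalized; bidirectional curve fit relative to DMSO baseline.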

Read-out in test [10]: Apolipoprotein A-V (APOA5) gene, APOA5 (gene 116519)
Kind of test: LTEA_HepaRG_APOA5: Life Technologies and Expression Analysis (LTEA) Assay for Apolipoprotein A-V (APOA5) gene using HepaRG (AID 2283474). Summed up: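 HepaRG, 48 h chemical exposure in serum-free induction medium, 8-pt half-log series (top 100 uM), 0.5% DMSO vehicle, duplicates. Readout: APOA5 mRNA by qRT-PCR, housekeeping-normalized; bidirectional fit vs DMSO baseline.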

Read-out in test [11]: Apoptosis regulator Bcl-2 (Homo sapiens) (UniProt P10415)
Kind of test: LTEA_HepaRG_BCL2: Life Technologies and Expression Analysis (LTEA) Assay for Bcl-2 gene using HepaRG (AID 2283475). The method in brief:
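Plated human HepaRG cells are exposed to test chemicals for 48 h across eight concentrations from 100 uM downward in half-log steps (0.5% DMSO). BCL2 expression is then measured by qRT-PCR with housekeeping normalisation and fitted bidirectionally against vehicle.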

Read-out in test [12]: Caspase-3 (Homo sapiens) (UniProt P42574)
Kind of test: LTEA_HepaRG_CASP3: Life Technologies and Expression Analysis (LTEA) Assay for cysteine-aspartic acid protease (CASP3) using HepaRG (AID 2283477). Summed up:
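HepaRG, 48 h exposure, 8 conc. (top 100 uM, half-log steps, duplicate), 0.5% DMSO vehicle; qRT-PCR of CASP3 transcript, housekeeping-normalised (ACTB/GAPDH/POLR2A); bidirectional curve fit vs DMSO baseline.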

Read-out in test [13]: Cytochrome P450 (CYP24A1), CYP24A1 (gene 1591)
Kind of test: LTEA_HepaRG_CYP24A1: Life Technologies and Expression Analysis (LTEA) Assay for Cytochrome P450 (CYP24A1) using HepaRG (AID 2283478). Summed up:
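qRT-PCR read-out: CYP24A1 transcript levels normalized to three housekeeping genes, bidirectional curve fits against 0.5% DMSO baseline. Human HepaRG cells treated 48 h with chemicals at eight concentrations from 100 uM in half-log steps.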

Read-out in test [14]: Cytochrome P450 (CYP1A2), CYP1A2 (gene 1544)
Kind of test: LTEA_HepaRG_CYP1A2: Life Technologies and Expression Analysis (LTEA) Assay for Cytochrome P450 (CYP1A2) using HepaRG (AID 2283479). Summed up: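 HepaRG, 48 h exposure, top 100 uM, half-log 8-pt, 0.5% DMSO vehicle, duplicates. Readout: TaqMan qRT-PCR of CYP1A2 mRNA, housekeeping-normalized (ACTB/GAPDH/POLR2A). Gain/loss fit relative to DMSO baseline.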

Read-out in test [15]: cysteine-aspartic acid protease (CASP8), CASP8 (gene 841)
Kind of test: LTEA_HepaRG_CASP8: Life Technologies and Expression Analysis (LTEA) Assay for cysteine-aspartic acid protease (CASP8) using HepaRG (AID 2283480). Summed up:
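CASP8 transcript measured by TaqMan qRT-PCR with ACTB/GAPDH/POLR2A normalization, after 48 h chemical exposure of HepaRG cells in serum-free induction medium. Eight concentrations, top 100 uM, half-log steps, 0.5% DMSO vehicle; fits in both directions versus DMSO.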

Read-out in test [16]: Cytochrome P450 (CYP2B6), CYP2B6 (gene 1555)
Kind of test: LTEA_HepaRG_CYP2B6: Life Technologies and Expression Analysis (LTEA) Assay for Cytochrome P450 (CYP2B6) using HepaRG (AID 2283481). The method in brief:
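Read-out is CYP2B6 mRNA by TaqMan qRT-PCR, normalized to three housekeeping genes and fitted bidirectionally against 0.5% DMSO baseline. Human HepaRG cells received test chemicals for 48 h, top concentration 100 uM, half-log dilutions.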

Read-out in test [17]: Cytochrome P450 2C19 (Homo sapiens) (UniProt P33261)
Kind of test: LTEA_HepaRG_CYP2C19: Life Technologies and Expression Analysis (LTEA) Assay for CYP2C19 using HepaRG (AID 2283482). The method in brief: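 HepaRG, 48 h chemical exposure, 8-pt half-log series from 100 uM in 0.5% DMSO, duplicates. Readout: CYP2C19 mRNA by TaqMan qRT-PCR, housekeeping-normalized. Bidirectional fit vs DMSO baseline; phenobarbital 1mM as induction control.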

Read-out in test [18]: CYP2C8 (gene 1558)
Kind of test: LTEA_HepaRG_CYP2C8: Life Technologies and Expression Analysis (LTEA) Assay for CYP2C8 using HepaRG (AID 2283483). The method in brief: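 CYP2C8 expression measured by TaqMan qRT-PCR and normalized to three housekeeping genes. HepaRG cultures were treated for 48 h with an eight-point half-log series topping at 100 uM, vehicle 0.5% DMSO, duplicates; fitted both directions against DMSO.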

Sequence of Cytochrome P450 2C19 (Homo sapiens) (P33261 whole entry, looked up): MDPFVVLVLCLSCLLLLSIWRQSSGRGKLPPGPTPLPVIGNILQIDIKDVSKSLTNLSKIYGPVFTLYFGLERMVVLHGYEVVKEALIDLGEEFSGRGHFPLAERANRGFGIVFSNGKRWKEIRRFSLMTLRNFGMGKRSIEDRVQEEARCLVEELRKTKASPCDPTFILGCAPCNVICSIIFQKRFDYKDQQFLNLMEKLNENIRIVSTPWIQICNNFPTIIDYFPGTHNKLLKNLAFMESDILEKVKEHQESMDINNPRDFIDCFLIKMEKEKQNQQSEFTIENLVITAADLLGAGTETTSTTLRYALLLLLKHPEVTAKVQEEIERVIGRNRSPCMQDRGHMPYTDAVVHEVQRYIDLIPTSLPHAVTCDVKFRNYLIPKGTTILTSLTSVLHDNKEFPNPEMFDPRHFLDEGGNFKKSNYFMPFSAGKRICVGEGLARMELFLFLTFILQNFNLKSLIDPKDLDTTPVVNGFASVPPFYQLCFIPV
Sequence of Caspase-3 (Homo sapiens) (P42574 whole entry, looked up): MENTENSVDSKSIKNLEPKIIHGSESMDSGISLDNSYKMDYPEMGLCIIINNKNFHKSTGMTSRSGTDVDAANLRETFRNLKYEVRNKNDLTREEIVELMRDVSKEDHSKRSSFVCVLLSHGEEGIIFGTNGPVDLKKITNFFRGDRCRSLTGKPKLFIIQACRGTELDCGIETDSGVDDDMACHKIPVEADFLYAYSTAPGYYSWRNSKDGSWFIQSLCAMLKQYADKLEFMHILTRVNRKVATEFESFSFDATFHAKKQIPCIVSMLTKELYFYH
Sequence of Broad substrate specificity ATP-binding cassette transporter ABCG2 (Homo sapiens) (Q9UNQ0 whole entry, looked up): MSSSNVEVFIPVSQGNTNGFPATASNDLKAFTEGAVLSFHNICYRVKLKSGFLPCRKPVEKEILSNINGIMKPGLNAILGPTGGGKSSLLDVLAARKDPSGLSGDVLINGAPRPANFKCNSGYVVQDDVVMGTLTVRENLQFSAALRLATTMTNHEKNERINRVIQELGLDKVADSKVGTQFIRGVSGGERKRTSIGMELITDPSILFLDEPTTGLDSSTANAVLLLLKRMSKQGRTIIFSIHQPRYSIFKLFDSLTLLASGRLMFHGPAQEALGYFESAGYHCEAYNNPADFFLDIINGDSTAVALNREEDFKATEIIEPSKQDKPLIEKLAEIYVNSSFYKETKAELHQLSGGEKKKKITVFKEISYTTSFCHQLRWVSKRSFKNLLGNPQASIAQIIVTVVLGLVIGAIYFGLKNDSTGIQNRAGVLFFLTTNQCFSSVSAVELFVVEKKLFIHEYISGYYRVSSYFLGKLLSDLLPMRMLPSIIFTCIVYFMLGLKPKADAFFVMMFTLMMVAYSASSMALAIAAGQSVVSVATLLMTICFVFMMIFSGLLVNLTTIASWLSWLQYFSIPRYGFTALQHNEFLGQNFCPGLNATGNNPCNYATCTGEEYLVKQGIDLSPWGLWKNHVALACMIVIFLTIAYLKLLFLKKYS
Sequence of Apoptosis regulator Bcl-2 (Homo sapiens) (P10415 whole entry, looked up): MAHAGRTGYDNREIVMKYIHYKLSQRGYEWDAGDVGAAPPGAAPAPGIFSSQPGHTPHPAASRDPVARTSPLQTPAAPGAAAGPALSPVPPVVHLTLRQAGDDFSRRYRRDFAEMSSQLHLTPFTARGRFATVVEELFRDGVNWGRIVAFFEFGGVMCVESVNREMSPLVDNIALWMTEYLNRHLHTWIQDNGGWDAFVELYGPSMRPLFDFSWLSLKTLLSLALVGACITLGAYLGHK

Turning to `CCNc1nc(N)nc(Cl)n1`, the call in [1], in [2], in [3], in test [4], in test [5] and in test [6] was inactive. Moreover, the compound was classed as inactive in test [7], in test [8], in test [9], in test [10], in test [11] and in [12]. Further, the compound was called inactive in [13], in test [14], in test [15] and in test [18]. Further, the AC50 (commonly the midpoint of the concentration-response curve, whichever way the signal moves) in test [16] is 6.87 µM (active); in test [17], 6.65 µM (active).

As for `C#C[C@]1(O)CC[C@H]2[C@@H]3CCC4=CC(=O)CC[C@@H]4[C@H]3CC[C@@]21CC`, the outcome in test [1], in [2], in test [3], in [4], in [5] and in test [6] was inactive. The call in test [7], in test [8], in test [9], in test [10], in test [11] and in test [12] was inactive. Further, the call in test [13], in test [14], in test [16] and in test [18] was inactive. In addition, the AC50 in [17] was 5.47 µM (active).

With `OB(O)O`, the outcome in test [1], in test [2], in test [3], in [4], in test [5] and in [6] was inactive. For the same compound, the call in [7], in test [8], in test [9], in test [10], in test [11] and in test [12] was inactive. The compound was classed as inactive in test [13], in test [14], in test [16], in [17] and in test [18].

Consider `CCCN(CCC)c1c([N+](=O)[O-])cc(C(F)(F)F)c(N)c1[N+](=O)[O-]`, for which the compound was classed as inactive in test [1], in [2], in test [3], in [4], in test [5] and in [6]. For the same compound, the call in test [7], in test [9], in test [11], in test [12], in [13] and in test [14] was inactive. Besides, in test [18], the result was inactive. Moreover, the AC50 in [8] was 34.4 µM (active); in test [10], 50 µM (active); in test [16], 3.15 µM (active); in test [17], 5.41 µM (active).

With `c1ccc(Nc2ccccc2)cc1`, the compound was classed as inactive in test [2], in [3], in test [4], in test [5], in test [6] and in test [7]. In addition, the outcome in test [8], in test [9], in [10], in [11], in [12] and in test [13] was inactive. Moreover, the compound was called inactive in test [14], in test [17] and in test [18]. Further, the AC50 in [16] was 24.9 µM (active).

In the case of `c1ccc2[nH]c(-c3cscn3)nc2c1`, the AC50 in [1] is 9.92 µM (active); in test [14], 23.6 µM (active); in test [16] it was 16.5 µM (active); in test [17], 28.6 µM (active). Further, the call in test [2], in [3], in test [4], in test [5], in test [6] and in test [7] was inactive. Also, the compound was classed as inactive in [8], in test [9], in [10], in [11], in test [12] and in test [13]. Besides, the call in test [18] was inactive.

In the case of `O=C(O)C1(C(=O)Nc2ccc(Cl)cc2Cl)CC1`, the AC50 in test [1] is 78.2 µM (active); in [3], 81.2 µM (active); in [7] it was 79.4 µM (active); in test [8], 65.6 µM (active); in test [10], 74.9 µM (active); in test [12] it was 28.4 µM (active). The concentration at half-maximal activity (AC50) in [16] was 66.9 µM (active); in [17], 76.5 µM (active); in test [18], 82.6 µM (active). The compound was called inactive in test [2], in test [4], in test [5], in test [6], in test [9] and in [11]. Also, the result in test [13] and in [14] was inactive.
